In the library only some 3.2% were active in any assay of this set; here they are far more common.
AmpC no deterg: qHTS Inhibitors of AmpC Beta-Lactamase (assay without detergent); P00811; AmpC nitrocefin hydrolysis, absorbance 480 nm, 0.0001% Triton; Potency, µM (highest dose often 57.1 µM), usual class: inhibitors; 0.52% of 330,000 active; note: nearly all actives have a fitted effect of over 20% in size
Target sequence (P00811 whole entry, looked up): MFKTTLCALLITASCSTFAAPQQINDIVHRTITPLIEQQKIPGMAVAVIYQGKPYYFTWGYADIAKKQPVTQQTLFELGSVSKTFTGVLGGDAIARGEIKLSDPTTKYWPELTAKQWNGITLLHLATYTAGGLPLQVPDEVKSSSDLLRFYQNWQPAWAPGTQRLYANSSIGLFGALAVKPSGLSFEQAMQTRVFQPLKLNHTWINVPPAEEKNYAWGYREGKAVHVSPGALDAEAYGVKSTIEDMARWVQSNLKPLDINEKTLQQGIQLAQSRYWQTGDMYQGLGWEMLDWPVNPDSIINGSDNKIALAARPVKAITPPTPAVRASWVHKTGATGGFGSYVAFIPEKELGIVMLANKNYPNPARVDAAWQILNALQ
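AmpC (5.3 nM in the dispensed reagent) in 20 mM phosphate pH 7.0 with 0.01% (detergent screen) or 0.0001% Triton X-100 was preincubated with compounds for 15 min at room temperature. Nitrocefin was then added from an 800 uM solution, and hydrolysis was followed at 480 nm.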
AMA1 RON2 block: qHTS for Inhibitors of AMA1-RON; Towards Development of Antimalarial Drug Lead: Primary Screen; Plasmodium falciparum AMA1 (3D7) - RON2 peptide interaction; AlphaScreen AMA1-biotinylated RON2 peptide binding; Potency, µM (titrated, usually from 58.2 µM), hits mostly inhibitors; 0.2% of 360,000 active; note: nearly all actives have a fitted effect of over 45% in size
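AMA1 (3D7) with his tag at 25 nM final met compounds first, then biotinylated RON2 peptide at 25 nM; detection used donor plus acceptor beads, 10 µg/mL apiece, read by AlphaScreen after 30 min at room temperature.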
AmpC inh detg: qHTS Inhibitors of AmpC Beta-Lactamase (assay with detergent); P00811; AmpC hydrolysis of nitrocefin, absorbance 480 nm, 0.01% Triton; Potency, µM (series often up to 114 µM), actives largely listed as inhibitors; 0.041% of 370,000 active; AID 485294, 2010; note: nearly all actives have a fitted effect of over 25% in size
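20 mM phosphate pH 7.0 + 0.01% (detergent screen) or 0.0001% Triton X-100; 5.3 nM AmpC reagent; cpd preinc 15 min RT; nitrocefin (800 uM stock) to start; A480 q20 s × 4 min; Activity was normalised to no-enzyme and no-compound control wells.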
RE007 growth inh: qHTS Assay for Inhibitors of the HIV-1 protein Vpr; Potency, µM (series often up to 92.2 µM), usual class: inhibitors; 0.21% of 360,000 active; S. pombe RE007 Vpr strain, BacTiter-Glo ATP luminescence, 24 h; active = well fitted falling curve with a large enough effect; inconclusive = small, poorly fitted or top-dose-only effect; inactive = no such curve, though single readings can be large or run the other way; note: nearly all actives have a fitted effect of over 50% in size
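Fission yeast RE007 carrying one integrated HIV-1 vpr copy, seeded at OD 0.01 in PMG+AL medium with 23 nL pinned compound. Grown 24 h at 30 degrees; viability read by BacTiter-Glo luminescence after 5 min.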
Sm TGR inh: qHTS Assay for the Inhibitors of Schistosoma Mansoni Peroxiredoxins; Schistosoma mansoni thioredoxin glutathione reductase (TGR), Q962Y6; purified TGR, DTNB reduction, TNB absorbance 405 nm; Potency, µM (highest dose often 114 µM), actives largely listed as inhibitors; 3% of 360,000 active; AID 485364, 2010; note: nearly all actives have a fitted effect of over 60% in size
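TGR 20 nM + NADPH 100 uM (dispensed conc.), cpd preinc 15 min RT; start with NADPH (500 uM addition) then DTNB (15 mM addition). Kinetic TNB absorbance, 405 nm filter. Four-parameter Hill fit across titration.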
Hits are given with their value; 0 = inactive; ? = inconclusive; - = no result shown; [ ] = dose if it differs, or a comment. Unless noted, calls come from the whole dose curve; as a rule, active = well fitted curve in the direction sought with a large enough effect; inconclusive = small, poorly fitted or top-dose-only effect, or another doubt; inactive = no such curve, though single readings can be large; an effect the other way counts as inactive or inconclusive.

SMILES	AmpC no deterg	AMA1 RON2 block	AmpC inh detg	RE007 growth inh	Sm TGR inh
COc1ccc(CC(=O)Nc2sc3c(c2C(N)=O)CCCC3)cc1	0	0	0	0	0
CN(C)c1ccc(CNC(=O)C2CCCN(S(=O)(=O)c3ccc4c(ccn4C)c3)C2)cc1 (centres undefined)	-	-	0	-	0
CN(Cc1cccnc1)C(=O)CCCc1c[nH]c2ccccc12	0	0	0	0	32µM
CC1Cc2cc(S(=O)(=O)CCC(=O)NCc3ccco3)ccc2N1C(=O)C1CC1 (centres undefined)	0	0	0	0	40µM
Cc1nc(-n2nc(C)c(Cc3ccccc3Cl)c2C)sc1C(=O)N1CCC(C)CC1	-	-	0	-	0
CCN1C(=O)c2ccccc2S(=O)c2ccc(C(=O)N3CCN(c4cc(Cl)ccc4C)CC3)cc21 (centres undefined)	-	-	0	-	0
CC(=O)c1ccc(OCc2cc(C(=O)N3CCC(c4ccncc4)CC3)no2)cc1	0	0	?	0	44.7µM
CCCN(CCC)CCCNC(=S)Nc1ccc2nc(N3CCN(C)CC3)cc(C)c2c1	0	0	0	0	0
CCOC(=O)N1CCc2[nH]c3ccc(C)cc3c2C1	0	40µM	0	0	0
O=C1c2ccncc2C(=O)N1CO	0	0	0	0	50µM
CCc1ccc(N(CC)C(=O)Cn2nc(Cc3cccnc3)c3ccccc3c2=O)cc1	-	-	0	-	0
CCS(=O)(=O)Nc1cccc(C2=NN(S(=O)(=O)c3ccc(C)cc3)C(c3ccco3)C2)c1 (centres undefined)	0	0	0	0	?
O=C(CC1C(=O)NCCN1Cc1cccc(F)c1)NC1CCC1 (centres undefined)	0	0	0	0	?
Oc1c(Br)cc(C=Nc2ccc3nc(-c4ccccc4)[nH]c3c2)c(O)c1Br	0	0	0	0	18µM
COc1ccc(OCC(=O)O/N=C(\N)c2ccc(OC)cc2)cc1	0	0	0	0	0
Cc1ccc(C)c(N2CCN(C(C(=O)NC3CCCC3)C(C)C)CC2)c1 (centres undefined)	-	0	-	0	-
O=C1NC(=S)S/C1=C\c1coc2ccc(O)cc2c1=O	0	0	0	0	0
Cn1c2cc(B(O)O)sc2c2cnn(Cc3ccc(F)cc3F)c(=O)c21	3.55µM	-	3.55µM	-	0
COc1ccc(CCNc2ncnc3c2cnn3-c2cc(Cl)ccc2C)cc1	-	-	0	-	0
CCOc1ccccc1NC(=O)c1ccc2c(c1)CCCN2S(C)(=O)=O	-	-	0	-	0
Cc1cccc(C2=NCC(=O)N(CC(=O)NCc3ccco3)c3sc4c(c32)CCCC4)c1	0	0	0	0	18µM
CCOC(=O)C1=CC(=C2C(=O)N(CC)C(=S)N(CC)C2=O)c2ccccc2O1	0	0	0	0	25.1µM
CN1CCCN(Cc2nc(-c3cccc(C(F)(F)F)c3)no2)CC1	0	0	0	0	25.1µM
Cn1c2cc(Br)sc2c2cnn(Cc3c(F)cccc3Cl)c(=O)c21	0	-	0	-	0
O=C(O)c1ccc(N/N=C/c2ccc(C(F)(F)F)cc2)cc1	0	0	0	35.5µM	0
SMILES	AmpC no deterg	AMA1 RON2 block	AmpC inh detg	RE007 growth inh	Sm TGR inh
Cc1ccc(N2C(=O)CC(Sc3ncn[nH]3)C2=O)cc1C (centres undefined)	0	0	0	?	0.316µM
COc1ccc(S(=O)(=O)n2nc(OC(C)=O)cc2N)cc1	0	0	0	0	25µM
CC(C)(C)c1ccc(/C=N/Nc2ccc(C(=O)O)cc2)cc1	0	0[11.6 µM]	0	?	0
CCCCCC(=O)Nc1ccccc1N1CCN(c2ccccc2)CC1	0	0	0	0	0
C[n+]1cccc2ccc3c(c21)OC(N)=C(C#N)C3c1ccccc1 (centres undefined)	0	0	0	0	0
Cc1cccc2nc(Cn3c(=O)n(-c4ccccc4)c(=O)c4c5c(sc43)CCC5)cc(=O)n12	-	-	0	-	0
O=C(/C=C/c1ccc(Cl)c([N+](=O)[O-])c1)Nc1cccc(NC(=O)c2ccco2)c1	0	0	0	0	0
N#CCC(=O)Nc1ncc(Cc2ccccc2Cl)s1	18µM	0	0	0	?
O=S1(=O)c2ccccc2N=NN1Cc1ccc(Cl)c(Cl)c1	-	-	0	-	3.98µM
CC(C)Cc1nn2c(=O)cc(COC(=O)c3cccc(NC(=O)c4cccs4)c3)nc2s1	-	-	0	-	0
Nc1ccc(-c2cc3ccccc3oc2=O)cc1	0	0	0	0	0
CCOc1ccc(NC(=O)CS(=O)(=O)Cc2nc(-c3ccc(C)cc3)oc2C)cc1	-	-	0	-	0
CCn1c2ccccc2c2cc(NC(=O)COC(=O)c3ccc(NC(=O)CC#N)cc3)ccc21	32µM	0	0	0	0
O=C1CCCc2c1cc(C(=O)O)c(=O)n2-c1ccccc1	0	0	0	0	0
O=C(Nc1c(F)cc(F)cc1Br)c1ccco1	0	0	0	0	45µM
COc1ccc(C(=O)N2CCN(c3ccc(NC(=O)c4ccco4)cc3)CC2)cc1	0	0	0	0	0
COCCn1nnnc1C(c1cc2cc(C)ccc2[nH]c1=O)N1CCCCCC1 (centres undefined)	0	0	0	0	?
CCOC(=O)/C=C/C(=O)Nc1ccc(S(=O)(=O)Nc2nccs2)cc1	0	0	0	0	44.7µM
COc1cc(NC(=O)c2ccco2)c(C(=O)O)cc1OC	0	0	0	0	40µM
Cc1ccc(N2C(=O)c3ccccc3C2C(=O)c2ccc(O)cc2O)cc1 (centres undefined)	0	0	0	0	?
Cc1ccc(-c2nc3ccccc3c(=O)n2CCN2CCOCC2)cc1	2.24µM	0	0	0	0
CCc1cc2c(=O)[nH]c(-c3ccccn3)nc2s1	0	0	0	32µM	0
CCCN1C(=O)c2cc(C(=O)Nc3ccc(OC)c(OC)c3)ccc2C1Nc1ccc(OC)c(OC)c1 (centres undefined)	0	0	0	0	0
O=C(NCc1ccncc1)c1cccc(S(=O)(=O)N2CCc3ccccc32)c1	0	0	0	0	28.2µM
CCCN(CCC)C1CC(=O)N(Cc2ccccc2)C1=O (centres undefined)	0	0	?	14µM	10µM
SMILES	AmpC no deterg	AMA1 RON2 block	AmpC inh detg	RE007 growth inh	Sm TGR inh
CCCCCOc1ccc(NC(=O)Cc2csc(C)n2)cc1	-	-	0	-	0
CN(C)CC#CCC(O)(c1ccccc1)c1ccccc1	0	0	0	0	0
O=C(COC(=O)/C=C/c1ccc(Br)o1)NCCCN1CCCC1=O	0[11.4 µM]	0	?	0	32µM
COc1ccc(-c2nc3ccccc3o2)cc1NC(=O)c1cccc2c(Cl)cccc12	-	-	0	-	0
S=C1SCN(Cc2ccco2)CN1Cc1ccco1	0	0	0	35µM	0
O=C(NNc1nc(-c2ccccc2)cs1)c1cccs1	8.9µM	0	0	0	0
O=C(Nc1nc(-c2ccccn2)cs1)c1ccco1	0	0	0	?	32µM
COc1ccc(NC(=O)CCl)cn1	0	-	0	-	14µM
COc1ccc(NC(=O)C(CC(C)C)NC(=O)C2CCCCC2)cc1 (centres undefined)	-	-	0	-	0
CN(C)N1C(=O)CC(N2CCCC2)C1=O (centres undefined)	0	0	0	?	22µM
